The campaign covered roughly 5,500 compounds. About 2,000 (36%) were called active. About 18% were inconclusive and are not listed. Cut-off read from the data, not from the text of the source: active = normalized growth mostly below about 0.91 (no sharp cut-off); inconclusive = no clear call, values can overlap the other calls; inactive = mostly above about 0.92. The list shows a part of the results.
Assay: chemical genetic growth profiling, strain panel (AID 1159580);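 note: tested at 20 µM; growth read once vehicle control cultures reached saturation at 30 °C; 1 = growth at the plate median or of vehicle wells; lower values mean less growth of the strain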
Conditions: growth OD

Measured: normalized growth

N#CC(O[C@@H]1O[C@H](CO[C@@H]2O[C@H](CO)[C@@H](O)[C@H](O)[C@H]2O)[C@@H](O)[C@H](O)[C@H]1O)c1ccccc1 (some centres not stated)
inactive: S. cerevisiae deletion strains, locus YJR043C, strain POL32, hits give low values 1.01 | S. cerevisiae deletion strains, locus YJR066W, strain TOR1, hits give low values 0.921 | S. cerevisiae deletion strains, locus YJR075W, strain HOC1, hits give low values 0.999 | S. cerevisiae deletion strains, locus YKL009W, strain mrt4, hits give low values 0.99 | S. cerevisiae deletion strains, locus YKL068W, hits give low values 0.991 | S. cerevisiae deletion strains, locus YKL085W, strain MDH1 (second series), hits give low values 0.987 | S. cerevisiae deletion strains, locus YKL085W, strain MDH1, hits give low values 0.987 | S. cerevisiae deletion strains, locus YKL160W, strain elf1, hits give low values 0.983 | S. cerevisiae deletion strains, locus YKR001C, strain vps1, hits give low values 0.988 | S. cerevisiae deletion strains, locus YKR026C, strain gcn3, hits give low values 0.977 | S. cerevisiae deletion strains, locus YKR091W, strain srl3, hits give low values 0.979 | S. cerevisiae deletion strains, locus YLL001W, strain dnm1, hits give low values 0.984 | S. cerevisiae deletion strains, locus YLL026W, hits give low values 0.981 | S. cerevisiae deletion strains, locus YLL041C, strain sdh2, hits give low values 0.991 | S. cerevisiae deletion strains, locus YLR027C, strain aat2, hits give low values 0.987 | S. cerevisiae deletion strains, locus YLR039C, strain RIC1, hits give low values 1.01 | S. cerevisiae deletion strains, locus YLR058C, strain SHM2, hits give low values 1.01 | S. cerevisiae deletion strains, locus YLR102C, strain apc9, hits give low values 0.983 | S. cerevisiae deletion strains, locus YLR113W, strain HOG1, hits give low values 1.03 | S. cerevisiae deletion strains, locus YLR221C, strain rsa3, hits give low values 0.976 | S. cerevisiae deletion strains, locus YLR258W, strain gsy2, hits give low values 0.982 | S. cerevisiae deletion strains, locus YLR262C, strain YPT6 (second series), hits give low values 0.991 | S. cerevisiae deletion strains, locus YLR262C, strain YPT6, hits give low values 1.04 | S. cerevisiae deletion strains, locus YLR268W, strain sec22, hits give low values 0.972 | S. cerevisiae deletion strains, locus YLR320W, strain mms22, hits give low values 0.968 | S. cerevisiae deletion strains, locus YLR330W, strain CHS5, hits give low values 1.01 | S. cerevisiae deletion strains, locus YLR342W, strain FKS1 (second series), hits give low values 1.03 | S. cerevisiae deletion strains, locus YLR342W, strain FKS1, hits give low values 0.967 | S. cerevisiae deletion strains, locus YLR357W, strain rsc2, hits give low values 0.948 | S. cerevisiae deletion strains, locus YLR370C, strain arc18, hits give low values 0.991 | S. cerevisiae deletion strains, locus YLR371W, strain rom2, hits give low values 1.01 | S. cerevisiae deletion strains, locus YLR384C, strain iki3, hits give low values 0.96 | S. cerevisiae deletion strains, locus YLR418C, strain cdc73, hits give low values 1.02 | S. cerevisiae deletion strains, locus YML016C, strain PPZ1, hits give low values 0.986 | S. cerevisiae deletion strains, locus YML032C, strain rad52, hits give low values 1.01 | S. cerevisiae deletion strains, locus YML120C, strain ndi1, hits give low values 0.991 | S. cerevisiae deletion strains, locus YML124C, strain tub3, hits give low values 0.999 | S. cerevisiae deletion strains, locus YMR058W, strain fet3, hits give low values 0.989 | S. cerevisiae deletion strains, locus YMR078C, strain ctf18, hits give low values 1 | S. cerevisiae deletion strains, locus YMR125W, strain sto1, hits give low values 0.965 | S. cerevisiae deletion strains, locus YMR129W, hits give low values 0.985 | S. cerevisiae deletion strains, locus YMR205C, strain PFK2, hits give low values 0.985 | S. cerevisiae deletion strains, locus YMR223W, strain ubp8, hits give low values 1.01 | S. cerevisiae deletion strains, locus YMR231W, strain pep5, hits give low values 0.964 | S. cerevisiae deletion strains, locus YMR307W, strain GAS1, hits give low values 1.01 | S. cerevisiae deletion strains, locus YNL067W, strain RPL9B, hits give low values 1.03 | S. cerevisiae deletion strains, locus YNL071W, strain lat1, hits give low values 0.98 | S. cerevisiae deletion strains, locus YNL183C, strain NPR1, hits give low values 0.976 | S. cerevisiae deletion strains, locus YNL209W, strain ssb2, hits give low values 0.984 | S. cerevisiae deletion strains, locus YNL233W, strain BNI4, hits give low values 1.04 | S. cerevisiae deletion strains, locus YNL248C, strain rpa49, hits give low values 0.983 | S. cerevisiae deletion strains, locus YNL250W, strain rad50, hits give low values 0.969 | S. cerevisiae deletion strains, locus YNL271C, strain bni1, hits give low values 0.986 | S. cerevisiae deletion strains, locus YNL298W, strain CLA4, hits give low values 0.996 | S. cerevisiae deletion strains, locus YNL307C, strain MCK1, hits give low values 0.991 | S. cerevisiae deletion strains, locus YNL322C, strain KRE1 (second series), hits give low values 0.977 | S. cerevisiae deletion strains, locus YNR049C, strain mso1, hits give low values 0.984 | S. cerevisiae deletion strains, locus YNR052C, strain pop2, hits give low values 0.989 | S. cerevisiae deletion strains, locus YOL006C, strain TOP1, hits give low values 1.05 | S. cerevisiae deletion strains, locus YOL012C, strain htz1 1.19 | S. cerevisiae deletion strains, locus YOL147C, strain pex11, hits give low values 0.989 | S. cerevisiae deletion strains, locus YOR001W, strain rrp6, hits give low values 0.946 | S. cerevisiae deletion strains, locus YOR061W, strain CKA2, hits give low values 0.993 | S. cerevisiae deletion strains, locus YOR069W, strain VPS5, hits give low values 0.993 | S. cerevisiae deletion strains, locus YOR070C, strain gyp1, hits give low values 0.967 | S. cerevisiae deletion strains, locus YOR080W, strain dia2, hits give low values 0.966 | S. cerevisiae deletion strains, locus YOR083W, strain WHI5, hits give low values 0.976 | S. cerevisiae deletion strains, locus YOR106W, strain vam3, hits give low values 0.989 | S. cerevisiae deletion strains, locus YOR136W, strain idh2, hits give low values 0.994 | S. cerevisiae deletion strains, locus YOR144C, strain elg1, hits give low values 0.99 | S. cerevisiae deletion strains, locus YOR184W, strain ser1, hits give low values 1.04 | S. cerevisiae deletion strains, locus YOR231W, strain MKK1, hits give low values 0.974 | S. cerevisiae deletion strains, locus YOR265W, strain rbl2, hits give low values 0.981 | S. cerevisiae deletion strains, locus YOR270C, strain vph1, hits give low values 0.98 | S. cerevisiae deletion strains, locus YOR290C, strain snf2, hits give low values 0.988 | S. cerevisiae deletion strains, locus YOR316C, strain cot1, hits give low values 0.985 | S. cerevisiae deletion strains, locus YPL051W, strain arl3, hits give low values 0.98 | S. cerevisiae deletion strains, locus YPL078C, strain atp4, hits give low values 0.984 | S. cerevisiae deletion strains, locus YPL106C, strain sse1, hits give low values 0.972 | S. cerevisiae deletion strains, locus YPL240C, strain hsp82, hits give low values 0.985 | S. cerevisiae deletion strains, locus YPL256C, strain CLN2, hits give low values 0.969 | S. cerevisiae deletion strains, locus YPR119W, strain clb2, hits give low values 1.01 | S. cerevisiae deletion strains, locus YPR141C, strain kar3, hits give low values 0.981 | S. cerevisiae deletion strains, locus YPR163C, strain tif3, hits give low values 0.992 | S. cerevisiae deletion strains, locus YPR167C, strain met16, hits give low values 0.973 | S. cerevisiae deletion strains, strain wtn01, hits give low values 0.984 | S. cerevisiae strains, strain wild type, hits give low values 1.02
